Measurements as given in ChEMBL document CHEMBL1961873, “Compounds: GSK PKIS; Assays: Nanosyn kinase panel” (2012).

How the values were obtained:
[1] = biological target: T1, Serine/threonine-protein kinase TBK1 (Homo sapiens) (UniProt Q9UHD2); conditions: at 1 µM;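 further: values are mean inhibition of TBK1, screened as part of the GSK published kinase inhibitor set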
T1 sequence (whole entry): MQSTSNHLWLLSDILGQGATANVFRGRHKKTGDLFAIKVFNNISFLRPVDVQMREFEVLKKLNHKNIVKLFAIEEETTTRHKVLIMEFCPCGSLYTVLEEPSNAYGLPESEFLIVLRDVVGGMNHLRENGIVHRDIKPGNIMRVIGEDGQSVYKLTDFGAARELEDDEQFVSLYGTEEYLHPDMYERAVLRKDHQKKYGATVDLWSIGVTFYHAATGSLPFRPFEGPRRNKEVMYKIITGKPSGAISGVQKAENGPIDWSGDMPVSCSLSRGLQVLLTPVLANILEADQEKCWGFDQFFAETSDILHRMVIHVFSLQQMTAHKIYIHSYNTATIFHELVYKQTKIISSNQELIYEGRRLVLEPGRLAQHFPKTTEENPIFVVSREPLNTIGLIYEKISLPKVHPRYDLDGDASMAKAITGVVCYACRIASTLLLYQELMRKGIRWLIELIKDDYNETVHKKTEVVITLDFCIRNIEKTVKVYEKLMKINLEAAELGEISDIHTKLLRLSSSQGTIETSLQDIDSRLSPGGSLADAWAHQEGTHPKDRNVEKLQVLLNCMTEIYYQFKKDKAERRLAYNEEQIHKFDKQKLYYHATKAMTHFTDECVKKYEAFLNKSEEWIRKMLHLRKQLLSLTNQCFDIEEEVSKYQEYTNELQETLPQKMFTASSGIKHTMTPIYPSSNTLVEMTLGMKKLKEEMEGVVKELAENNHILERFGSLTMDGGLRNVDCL

[2] = biological target: T2, Testis-specific serine/threonine-protein kinase 1 (Homo sapiens) (UniProt Q9BXA7); conditions: at 0.1 µM
T2 sequence (whole entry): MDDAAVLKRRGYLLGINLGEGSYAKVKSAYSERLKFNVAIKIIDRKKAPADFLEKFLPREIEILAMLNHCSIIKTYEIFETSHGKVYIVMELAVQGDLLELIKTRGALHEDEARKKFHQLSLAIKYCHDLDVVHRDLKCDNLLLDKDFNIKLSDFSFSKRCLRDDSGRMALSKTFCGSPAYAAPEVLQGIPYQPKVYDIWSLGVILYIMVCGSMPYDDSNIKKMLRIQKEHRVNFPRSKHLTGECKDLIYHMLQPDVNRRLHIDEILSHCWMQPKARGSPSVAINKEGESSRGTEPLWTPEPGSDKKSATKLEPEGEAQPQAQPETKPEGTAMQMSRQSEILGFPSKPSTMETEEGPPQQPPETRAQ

[3] = biological target: T2, Testis-specific serine/threonine-protein kinase 1 (Homo sapiens); conditions: at 1 µM
[4] = biological target: T3, Testis-specific serine/threonine-protein kinase 2 (Homo sapiens) (UniProt Q96PF2); conditions: at 0.1 µM
T3 sequence (whole entry): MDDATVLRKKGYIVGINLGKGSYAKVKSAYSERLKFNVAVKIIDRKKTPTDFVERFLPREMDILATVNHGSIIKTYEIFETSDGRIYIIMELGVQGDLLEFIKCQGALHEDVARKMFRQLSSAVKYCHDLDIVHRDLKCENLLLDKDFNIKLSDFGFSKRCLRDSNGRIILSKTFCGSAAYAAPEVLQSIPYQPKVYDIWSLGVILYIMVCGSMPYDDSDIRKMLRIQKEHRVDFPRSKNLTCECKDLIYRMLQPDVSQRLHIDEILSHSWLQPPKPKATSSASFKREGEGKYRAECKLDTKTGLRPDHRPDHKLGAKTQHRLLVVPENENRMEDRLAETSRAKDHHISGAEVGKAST

[5] = biological target: T3, Testis-specific serine/threonine-protein kinase 2 (Homo sapiens); conditions: at 1 µM
[6] = biological target: Casein kinase I isoform alpha (Homo sapiens) (UniProt P48729); conditions: at 0.1 µM
Casein kinase I isoform alpha (Homo sapiens), sequence (P48729 2-337 limits assumed): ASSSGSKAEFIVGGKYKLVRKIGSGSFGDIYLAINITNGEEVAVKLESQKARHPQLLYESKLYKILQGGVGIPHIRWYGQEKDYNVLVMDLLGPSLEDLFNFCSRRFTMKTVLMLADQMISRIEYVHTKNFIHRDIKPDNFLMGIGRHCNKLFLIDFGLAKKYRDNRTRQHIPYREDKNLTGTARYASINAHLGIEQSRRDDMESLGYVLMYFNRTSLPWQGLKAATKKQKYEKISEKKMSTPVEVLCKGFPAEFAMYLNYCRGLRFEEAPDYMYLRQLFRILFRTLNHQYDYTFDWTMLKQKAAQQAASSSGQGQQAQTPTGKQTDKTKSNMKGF

[7] = biological target: Casein kinase I isoform alpha (Homo sapiens) (UniProt P48729); conditions: at 1 µM
[8] = biological target: Casein kinase I isoform gamma-1 (Homo sapiens) (UniProt Q9HCP0); conditions: at 0.1 µM
Casein kinase I isoform gamma-1 (Homo sapiens), sequence (Q9HCP0 whole entry, looked up, canonical isoform): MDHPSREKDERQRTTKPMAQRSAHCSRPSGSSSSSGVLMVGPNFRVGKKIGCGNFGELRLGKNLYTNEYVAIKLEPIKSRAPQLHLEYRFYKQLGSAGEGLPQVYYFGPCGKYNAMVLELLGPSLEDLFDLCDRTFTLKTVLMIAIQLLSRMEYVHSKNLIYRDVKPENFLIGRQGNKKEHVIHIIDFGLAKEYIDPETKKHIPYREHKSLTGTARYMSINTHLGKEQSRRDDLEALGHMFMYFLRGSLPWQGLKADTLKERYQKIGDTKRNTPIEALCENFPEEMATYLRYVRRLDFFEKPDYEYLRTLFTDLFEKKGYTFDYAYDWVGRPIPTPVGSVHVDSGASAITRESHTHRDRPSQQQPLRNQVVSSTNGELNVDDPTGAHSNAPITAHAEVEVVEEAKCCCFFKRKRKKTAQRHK

[9] = biological target: Casein kinase I isoform gamma-1 (Homo sapiens) (UniProt Q9HCP0); conditions: at 1 µM
[10] = biological target: Casein kinase I isoform gamma-2 (Homo sapiens) (UniProt P78368); conditions: at 1 µM
Casein kinase I isoform gamma-2 (Homo sapiens), sequence (P78368 whole entry, looked up, canonical isoform): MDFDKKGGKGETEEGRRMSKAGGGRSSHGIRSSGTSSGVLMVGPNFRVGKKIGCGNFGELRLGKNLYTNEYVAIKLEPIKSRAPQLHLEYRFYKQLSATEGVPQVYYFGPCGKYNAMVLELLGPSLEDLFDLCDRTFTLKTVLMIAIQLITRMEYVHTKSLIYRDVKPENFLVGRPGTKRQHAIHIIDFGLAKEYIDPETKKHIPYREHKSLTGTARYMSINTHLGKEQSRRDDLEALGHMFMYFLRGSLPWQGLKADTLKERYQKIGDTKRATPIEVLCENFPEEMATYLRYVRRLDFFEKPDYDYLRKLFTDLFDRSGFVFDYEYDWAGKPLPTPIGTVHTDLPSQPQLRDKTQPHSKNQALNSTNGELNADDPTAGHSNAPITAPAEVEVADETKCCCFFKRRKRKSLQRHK

[11] = biological target: Casein kinase I isoform gamma-3 (Homo sapiens) (UniProt Q9Y6M4); conditions: at 0.1 µM
Casein kinase I isoform gamma-3 (Homo sapiens), sequence (Q9Y6M4 whole entry, looked up, canonical isoform): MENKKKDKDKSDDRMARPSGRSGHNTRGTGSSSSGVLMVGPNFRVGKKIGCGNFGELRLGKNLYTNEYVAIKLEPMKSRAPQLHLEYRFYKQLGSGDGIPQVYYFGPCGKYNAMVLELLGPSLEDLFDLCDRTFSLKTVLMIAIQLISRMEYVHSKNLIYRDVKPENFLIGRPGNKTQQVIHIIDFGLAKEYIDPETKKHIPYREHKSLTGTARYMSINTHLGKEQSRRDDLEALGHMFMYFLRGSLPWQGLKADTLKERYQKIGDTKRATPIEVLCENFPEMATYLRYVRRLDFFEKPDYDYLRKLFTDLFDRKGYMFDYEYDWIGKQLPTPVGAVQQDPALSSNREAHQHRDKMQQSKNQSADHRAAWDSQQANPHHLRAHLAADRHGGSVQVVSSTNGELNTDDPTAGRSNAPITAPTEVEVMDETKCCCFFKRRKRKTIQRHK

[12] = biological target: Casein kinase I isoform gamma-3 (Homo sapiens) (UniProt Q9Y6M4); conditions: at 1 µM
[13] = biological target: Cyclin-dependent kinase 1 (Homo sapiens) (UniProt P06493); conditions: at 0.1 µM
Cyclin-dependent kinase 1 (Homo sapiens), sequence (P06493 whole entry, looked up): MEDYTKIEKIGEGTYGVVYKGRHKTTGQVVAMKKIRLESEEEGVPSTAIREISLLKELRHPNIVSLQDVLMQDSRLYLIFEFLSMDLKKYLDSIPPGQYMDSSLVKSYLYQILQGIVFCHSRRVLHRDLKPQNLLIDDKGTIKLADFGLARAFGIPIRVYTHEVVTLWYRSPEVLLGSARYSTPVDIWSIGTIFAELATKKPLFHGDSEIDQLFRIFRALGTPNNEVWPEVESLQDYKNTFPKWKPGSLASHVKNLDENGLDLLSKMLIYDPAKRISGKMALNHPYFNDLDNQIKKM

[14] = biological target: Cyclin-dependent kinase 1 (Homo sapiens) (UniProt P06493); conditions: at 1 µM
[15] = biological target: Cyclin-dependent kinase 2 (Homo sapiens) (UniProt P24941); conditions: at 0.1 µM
[16] = biological target: Cyclin-dependent kinase 2 (Homo sapiens) (UniProt P24941); conditions: at 1 µM
[17] = biological target: Cyclin-dependent kinase 2 (Homo sapiens) (UniProt P24941); conditions: at 0.1 µM; remark: listed apart in the source
[18] = biological target: Cyclin-dependent kinase 2 (Homo sapiens) (UniProt P24941); conditions: at 1 µM; remark: listed apart in the source
[19] = biological target: CDK3/Cyclin E (Homo sapiens) (UniProt P24864+Q00526); conditions: at 0.1 µM;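 further: reported percentages are mean inhibition values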
CDK3/Cyclin E (Homo sapiens), sequence (P24864 whole entry, looked up, canonical isoform): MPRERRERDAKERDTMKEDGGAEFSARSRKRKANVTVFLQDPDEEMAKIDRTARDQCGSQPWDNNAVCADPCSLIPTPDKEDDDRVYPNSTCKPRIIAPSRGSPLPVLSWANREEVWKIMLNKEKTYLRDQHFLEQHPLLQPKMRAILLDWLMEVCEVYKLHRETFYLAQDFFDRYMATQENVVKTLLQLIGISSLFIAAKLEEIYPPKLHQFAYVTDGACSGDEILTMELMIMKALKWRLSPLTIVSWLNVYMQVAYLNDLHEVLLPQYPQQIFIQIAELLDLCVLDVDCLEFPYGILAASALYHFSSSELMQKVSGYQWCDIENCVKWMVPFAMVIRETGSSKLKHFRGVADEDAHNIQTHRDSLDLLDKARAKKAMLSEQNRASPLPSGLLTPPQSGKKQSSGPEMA
CDK3/Cyclin E (Homo sapiens), sequence (Q00526 whole entry, looked up, canonical isoform): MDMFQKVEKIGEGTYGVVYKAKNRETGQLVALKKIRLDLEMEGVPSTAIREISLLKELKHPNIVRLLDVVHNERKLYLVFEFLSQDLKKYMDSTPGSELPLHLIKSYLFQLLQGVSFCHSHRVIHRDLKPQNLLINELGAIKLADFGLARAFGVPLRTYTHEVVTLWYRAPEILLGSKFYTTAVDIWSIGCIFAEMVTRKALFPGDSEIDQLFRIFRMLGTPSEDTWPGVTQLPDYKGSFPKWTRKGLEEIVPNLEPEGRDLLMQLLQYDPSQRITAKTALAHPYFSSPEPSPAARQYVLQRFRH

[20] = biological target: Casein kinase I isoform gamma-2 (Homo sapiens) (UniProt P78368); conditions: at 0.1 µM

Row | SMILES | inhibition [1] | inhibition [2] | inhibition [3] | inhibition [4] | inhibition [5] | inhibition [6] | inhibition [7] | inhibition [8] | inhibition [9] | inhibition [10] | inhibition [11] | inhibition [12] | inhibition [13] | inhibition [14] | inhibition [15] | inhibition [16] | inhibition [17] | inhibition [18] | inhibition [19] | inhibition [20]
1 | COc1cc2c(cc1Nc1nc(Nc3ccsc3C(N)=O)c3cc[nH]c3n1)N(C(=O)CN(C)C)CCC2 | 25% | 92.3% | 95.5% | 59.4% | 91.2% | -0.45% | 4.2% | -0.49% | 5.86% | -7.97% | 1.11% | 10.3% | 5.37% | 6.76% | 4.39% | 6.12% | 0.86% | -1.41% | 0.3% | –
2 | NS(=O)(=O)c1ccc(N/C=C2\C(=O)Nc3ccc4ncsc4c32)cc1 | 46.7% | 5.24% | 19.4% | 1.13% | 2.94% | 3.99% | 14.7% | 4.38% | 9.59% | 11.1% | 5.65% | 14.4% | 25% | 62.4% | 82.7% | 94.4% | 70.8% | 75% | 75.5% | 2.65%
3 | COc1cccc(COc2cc(-n3cnc4ccccc43)sc2C(N)=O)c1 | 1.53% | -0.31% | -0.86% | 0.72% | -0.49% | -2.17% | -2.7% | 1.18% | 2.68% | 1.17% | 0.42% | 1.21% | 0.45% | -0.26% | 0.15% | -0.04% | -0.91% | -0.85% | -1.38% | 2.02%
4 | CCn1c(-c2nonc2N)nc2c(C#CCN)ncc(OCCCN)c21 | 4.32% | -0.75% | 11.3% | -0.97% | 4.75% | 1.05% | -3.92% | -2.42% | -2.61% | -2.49% | -1.84% | -2.94% | 3.69% | 2.18% | 0.26% | 0.59% | 2.03% | 2.69% | 2.51% | -0.29%
5 | NC(=O)c1sc(-n2cnc3cc(C(F)(F)F)ccc32)cc1OCc1ccccc1Br | 1.3% | 2.93% | 3.05% | 2.48% | 1.1% | 1.1% | -0.24% | 1.09% | -0.28% | 0.89% | 1.52% | 1.06% | 0.9% | 4.47% | 0.47% | 2.92% | 0.99% | 3.19% | -1.34% | 0.61%
6 | NS(=O)(=O)c1ccc(-c2ccc3c(NC(=O)C4CC4)n[nH]c3c2)cc1 | 3.1% | 0.11% | -0.04% | 1.09% | -2.52% | 6.65% | 2.79% | 1.56% | 2.58% | 1.7% | 0.52% | -0.19% | 0.48% | 5.13% | 2.91% | 13.4% | 2.18% | 5.85% | 2.19% | 1%
7 | COc1cccc(-n2ncc3c(N/N=C/c4ccncc4)ncnc32)c1 | 13.1% | 4.13% | 5.05% | 1.6% | 2.48% | 6.11% | 11.2% | 3.65% | 7.48% | 9.79% | 5.28% | 6.59% | 45% | 81.8% | 47% | 76.8% | 24.6% | 65.2% | 12.2% | 3.26%
8 | Nc1nonc1-c1nc2cnccc2n1C1CCCCC1 | 24.8% | 0.17% | 6.12% | -1.12% | -2.07% | -1.01% | -0.02% | -2.65% | -0.45% | 0.45% | -1.94% | 1.85% | 5.2% | 24.5% | 7.81% | 44.6% | 8.62% | 41.5% | 4.5% | -2.61%
9 | CCn1c(-c2nonc2N)nc2c(C#CC(C)(C)O)nc(O[C@@H](CN)c3ccccc3)cc21 | 68% | 85.5% | 95.6% | 1.41% | 14.8% | 1.59% | 4.15% | -0.58% | 7.01% | 4.43% | -0.48% | 9.88% | 4.13% | 4.92% | 2.07% | 4.12% | 2.92% | 4.27% | 3.62% | -0.78%
10 | CCn1c(-c2nonc2N)nc2c(C#CC(C)(C)O)ncc(OCC3CCNCC3)c21 | 44.7% | 24.4% | 73% | 2.77% | 5.17% | 4.15% | 4.34% | -0.98% | 0.65% | 0.7% | -1.65% | -0.62% | -0.87% | 4.13% | -0.3% | 4.17% | 6.49% | 9.55% | 7.2% | -1.19%
11 | COc1cc(C=NNc2ncnc3c2cnn3Cc2ccccc2)ccc1O | 3.75% | -3.19% | -2.62% | -2.34% | -2.56% | -0.09% | -4.3% | -3.34% | -3.33% | -3.09% | 0.15% | -1.86% | 3.83% | 14.8% | 0.83% | 0.3% | -0.38% | 6.08% | 0.9% | -2.95%
12 | Fc1ccc(-c2ncn(C3CCNCC3)c2-c2ccnc(Oc3ccccc3)n2)cc1 | 2.78% | 2.36% | 1.65% | 0.82% | 0.7% | 4.72% | 30.9% | -1.52% | 4.5% | 2.3% | -1.46% | 10% | -3.4% | -1.98% | -3.24% | -1.87% | -2.35% | -0.94% | -3.17% | -1.96%
13 | CCn1c(-c2nonc2N)nc2c(C#CC(C)(C)O)ncc(OC[C@@H]3CCCN3)c21 | 41.2% | 20.6% | 70.4% | 4.9% | 2.67% | -1.71% | -2.58% | 1.04% | 2.69% | 2.18% | 0.87% | 3.35% | -0.63% | 0.58% | -1.52% | -0.07% | -0.64% | -0.07% | -0.42% | 1.05%
14 | Cc1cc(-c2ccco2)cc(C)c1/C=C/c1cncc(-c2nn[nH]n2)c1 | 2.37% | 1.7% | 2.37% | 1.46% | 0.42% | 1.02% | -0.59% | 1.01% | 1.56% | 1.08% | 0.9% | 2.3% | 0.87% | 2.16% | 0.49% | 1.75% | 0.38% | 2.54% | -0.91% | 0.62%
